Holding throughout (experiment): PBM binding z-score (relative to random genomic background probes); higher = stronger binding; sequences stand for … in GC…GCGATTGACAGCGTAGAATGAAGG
Experiment [1] has as its system FXR:RXRa (NR concentration 270 nM, RXRa partner concentration 90 nM). In outline:
(§1)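 For binding z-scores, the reference was random background probes on custom Agilent 4×180K protein-binding microarrays. These arrays were incubated 1 h with ligand-free nuclear receptor dimers in PBS pH 7.4, 2% milk, 0.02% Triton X-100, 1 mM DTT, 0.2 mg/mL BSA and 0.4 mg/ml salmon testes DNA. Fluorescence was scanned after antibody detection of each partner (one per run) and regression-normalized.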

Experiment [2] deals with LXRa:RXRa (NR concentration 270 nM, RXRa partner concentration 90 nM). In outline: as §1
Experiment [3] has as its system LXRa homodimer (NR concentration 270 nM). In outline: as §1
The test system of experiment [4] is LXRb:RXRa (NR concentration 270 nM, RXRa partner concentration 90 nM). In short, it runs like this:
as §1

Experiment [5] deals with LXRb homodimer (NR concentration 270 nM). In outline: as §1
Experiment [6] has as its system PPARa:RXRa (NR concentration 270 nM, RXRa partner concentration 90 nM). In short, it runs like this: as §1
The test system of experiment [7] is PPARg:RXRa (NR concentration 180 nM, RXRa partner concentration 90 nM). In short, it runs like this:
as §1

The subject of experiment [8] is PPARg:RXRa 270nM:90nM, anti-RXR (NR concentration 270 nM, RXRa partner concentration 90 nM). In short, it runs like this: as §1
Experiment [9] concerns PPARg:RXRa 30nM:10nM, anti-RXR (NR concentration 30 nM, RXRa partner concentration 10 nM). In outline: as §1
For experiment [10], the system named is PPARg:RXRa 90nM:30nM, anti-RXR (NR concentration 90 nM, RXRa partner concentration 30 nM). In short, it runs like this:
as §1

Turning to CGATCGAGGGCATGAGTTGATAGCAAATGCCGAT, the PBM binding z-score in [1] was 0.233; in experiment [2], -0.0163; in experiment [3], -0.798; in [4], -0.0334; in experiment [5], -1.04; in [6] it was 1.22. Moreover, the PBM binding z-score in [7] is 1.17; in experiment [8], 1.29; in experiment [9] it was -0.0363; in experiment [10], 0.755.
As for ATCTCTAGGTAAGTCTCAGTTCAGTGAAGAACGC, the PBM binding z-score in [1] was found to be 0.588; in [2], 0.489; in [3], 0.754; in experiment [4], 0.383; in experiment [5], 1.26; in [6], 0.246. Further, the PBM binding z-score was -0.297 in experiment [7], 0.387 in experiment [8], 0.236 in [9] and 0.632 in experiment [10].
CCGACTGGGGAAAAGGTTACCATACTCAGTACGA: the PBM binding z-score in experiment [1] was 0.132; in [2], 0.716; in experiment [3] it was -0.0897; in experiment [4], 1.29; in experiment [5], -0.67; in experiment [6], 3.82. Besides, the PBM binding z-score came out at 6.95 in [7], 7.47 in experiment [8], 6.02 in experiment [9] and 8.23 in [10].
Consider CTAACGAGGGCATGAGTTGATAGCAAATGCCGAT, for which the PBM binding z-score in [1] was 0.543; in [2], 0.409; in [3], -0.604; in experiment [4], 0.119; in [5], -0.182; in experiment [6], 1.54. Besides, the PBM binding z-score is 1.71 in experiment [7], 2.02 in [8], 0.704 in experiment [9] and 1.51 in [10].
As for GCTTGTAGATCGAGGTTAAGAAAGACTAAGCTAA, the PBM binding z-score in [1] is 0.262; in [2] it was 1.09; in [3] it was -0.228; in [4], 0.65; in [5], -0.682; in [6], 1.68. The PBM binding z-score was -0.0308 in experiment [7], 0.648 in experiment [8], -0.204 in experiment [9] and 0.479 in experiment [10].
For the sequence AGAACGAGGGCACTGAGTTGATAGCACGGGTGGC, the PBM binding z-score was 0.0718 in [1]; -0.082 in experiment [2]; -0.301 in experiment [3]; -0.236 in experiment [4]; -0.887 in experiment [5]; 1.52 in experiment [6]. Moreover, the PBM binding z-score in [7] came out at 1.5; in [8], 1.04; in [9], 0.0133; in experiment [10], 0.347.
Turning to TGTCAAAGTTCAAAGGTAACATAAGTATCCACAC, the PBM binding z-score was determined as 7.47 in experiment [1]; 6.45 in [2]; 4.6 in [3]; 5.05 in experiment [4]; 2.12 in experiment [5]; 6.03 in [6]. The PBM binding z-score in experiment [7] was determined as 8.82; in experiment [8], 7.65; in [9], 5.46; in experiment [10] it was 7.34.
TCGAGTAGGTTAGTCGGGGCATACAGCCAACATA: the PBM binding z-score is 0.288 in [1]; 0.232 in experiment [2]; -0.353 in experiment [3]; 0.458 in experiment [4]; -0.174 in experiment [5]; 0.913 in experiment [6]. Also, the PBM binding z-score in [7] came to 0.365; in experiment [8] it was 0.998; in [9] it was 1.25; in experiment [10] it was 1.07.
On to ATACCAAGGTGATCGTGAGGTCGTTTATACTAAC, for which the PBM binding z-score was 1.68 in [1]; 1.66 in experiment [2]; 1.35 in experiment [3]; 1.74 in experiment [4]; 0.0373 in [5]; 1.69 in [6]. Moreover, the PBM binding z-score in [7] was 0.492; in [8] it was 0.454; in [9], -0.0827; in experiment [10], 0.159.
CCTGCTAGGTCATGGTCAGCTACTCTACAGTATG: the PBM binding z-score in experiment [1] was 3.3; in [2], 2.34; in experiment [3] it was 0.256; in experiment [4], 1.42; in [5] it was -0.441; in experiment [6] it was 3.16. In addition, the PBM binding z-score in experiment [7] stood at 2.56; in [8] it was 2.72; in experiment [9] it was 0.637; in experiment [10] it was 1.67.
For the sequence GCAGACAGGTGAAACGCAGCTAACTCAGGGTGGC, the PBM binding z-score is -0.722 in experiment [1]; -0.436 in experiment [2]; -0.887 in experiment [3]; -0.728 in [4]; -1.13 in experiment [5]; 0.359 in [6]. The PBM binding z-score in experiment [7] is 0.371; in experiment [8], -0.353; in experiment [9] it was -0.974; in experiment [10] it was -0.585.
For ACAGAGAGGTGATGAAGGTAACTCAGGCTATCAT, the PBM binding z-score in experiment [1] is 0.1; in [2], -0.0398; in experiment [3], -0.296; in experiment [4], 0.23; in [5] it was 0.0774; in experiment [6], 0.952. For the same sequence, the PBM binding z-score turned out to be 0.708 in experiment [7], 0.305 in experiment [8], 0.188 in experiment [9] and 0.328 in experiment [10].
Take TTACCAAGGTGGAGGTCGTTGATCCCTCTGTAGA: the PBM binding z-score in [1] is 1.68; in experiment [2] it was 1.96; in experiment [3], 0.12; in experiment [4], 1.66; in experiment [5] it was -0.0737; in [6], 1.7. Moreover, the PBM binding z-score turned out to be 0.691 in [7], 2.12 in [8], 0.972 in experiment [9] and 1.4 in experiment [10].

For the origin of these results see the supplement of paper PMC6555819.
